Screening data deposited in PubChem by National Center for Advancing Translational Sciences (NCATS).
TSHR agonist = TSH receptor (human) agonism. P16473. HEK293-CNG-TSHR cells (CNG channel as cAMP sensor), membrane potential dye, cAMP. Potency, µM (highest dose often 57.1 µM), without a hit: at the top dose activation, actives largely listed as activators. 73,000 compounds, 0.48% hits; active = well fitted activation curve with a large enough effect in the main read-out, with a control signal flat, not every such curve was filed as active; inconclusive = small, poorly fitted or top-dose-only effect, or a change in a side signal; inactive = no such curve, though single readings can be large or run the other way; % of control where 0% means no effect;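 also: the control signal comes from parental cells without the receptor; potency is read from the fitted curve at half-maximal effect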
Target sequence (P16473 whole entry, looked up): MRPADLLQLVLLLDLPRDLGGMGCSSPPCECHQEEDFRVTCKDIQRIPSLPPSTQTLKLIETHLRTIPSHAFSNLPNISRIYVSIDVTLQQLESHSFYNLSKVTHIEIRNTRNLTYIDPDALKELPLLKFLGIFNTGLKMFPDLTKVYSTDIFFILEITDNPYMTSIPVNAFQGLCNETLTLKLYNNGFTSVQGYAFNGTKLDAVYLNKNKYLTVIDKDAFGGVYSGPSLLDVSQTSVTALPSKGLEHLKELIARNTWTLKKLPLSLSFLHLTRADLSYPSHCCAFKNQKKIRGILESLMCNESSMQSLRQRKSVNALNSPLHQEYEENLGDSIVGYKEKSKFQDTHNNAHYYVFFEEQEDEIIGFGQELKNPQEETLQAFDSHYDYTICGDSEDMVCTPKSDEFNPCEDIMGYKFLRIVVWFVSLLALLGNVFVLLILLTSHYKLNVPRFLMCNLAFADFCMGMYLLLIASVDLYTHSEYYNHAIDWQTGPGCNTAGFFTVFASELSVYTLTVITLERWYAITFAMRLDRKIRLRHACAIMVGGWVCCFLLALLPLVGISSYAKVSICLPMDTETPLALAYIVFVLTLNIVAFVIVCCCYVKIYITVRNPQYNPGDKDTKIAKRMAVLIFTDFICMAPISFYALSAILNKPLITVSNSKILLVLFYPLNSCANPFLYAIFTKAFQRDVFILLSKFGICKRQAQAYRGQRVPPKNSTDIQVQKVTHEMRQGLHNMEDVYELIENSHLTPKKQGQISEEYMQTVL
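HEK 293 cells stably expressing TSHR and a cAMP-gated CNG channel; parental CNG-only cells as counterscreen. Cells preloaded 60 min with membrane potential dye plus 100 uM RO 20-1724, then compound 30 min; fluorescence read at 590 nm.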
Peg3 imprint = induces erasure of genomic imprints in mouse ES cells; mouse ES Peg3-LacZ reporter, beta-gal luminescence, 40 h; AID 1948; 110,000 compounds, 0.02% hits; Potency, µM (top dose mostly 60.7 µM), without a hit: at the top dose activity change, positive = activation, hits mostly activators; also: potency is read from the fitted curve at half-maximal effect
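Each well holds 300 Peg3LacZ-Neo (maternal) female ES cells incubated 40 h at 37C, 5% CO2. LacZ is measured by BetaGlo luminescence, with AC50 and maximum efficacy derived from dose-response curves.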
HEK293 cAMP cs = counter-screen for TSHR agonists: cAMP increase in parental HEK293 | 73,000 compounds, 2.5% hits | Potency, µM (highest dose often 57.1 µM), for the others: at the highest dose activation, usual class: activators | parental HEK293 CNG cAMP sensor, membrane potential fluorescence | AID 938; also: potency is read from the fitted curve at half-maximal effect; % of control where 0% means no effect; nearly all actives have a fitted effect of over 55% in size
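Parental HEK 293 cells stably expressing a cAMP-gated CNG channel were loaded with membrane potential dye containing 100 uM RO 20-1724 for 60 min. Compound added for 30 min; depolarization read as fluorescence intensity at 590 nm.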
HEK293 cAMP cnt = raises cAMP in parental HEK293 cells lacking TSH receptor. shares compounds with TSHR agonist. parental HEK293 CNG biosensor, cAMP membrane potential fluorescence. activity change, negative = inhibition, % at 32.9 µM. 150 tested, under 10 active
An asterisk follows results filed as active; [ ] = remark or other dose. The sample as a whole holds a higher share of hits than the screen did. Unless noted, calls follow the shape of the dose curve; as a rule, active = well fitted curve in the direction sought with a large enough effect; inconclusive = small, poorly fitted or top-dose-only effect, or another doubt; inactive = no such curve, though single readings can be large; an effect the other way counts as inactive or inconclusive.

Screening O=C(NC1CCCC1)c1sc(=S)n2c1[nH]c(=O)c1ccccc12 returned TSHR agonist inconclusive, Peg3 imprint -6% and HEK293 cAMP cs inconclusive.
`COc1ccc2oc(=O)c(C(=O)NCCc3c(C)[nH]c4ccc(Br)cc34)cc2c1` gave Peg3 imprint -6%[10.9 µM].
COc1ccc(S(=O)(=O)NCCC(=O)NCc2ccc(F)cc2)cc1 was read as Peg3 imprint -3%, HEK293 cAMP cs 1% and HEK293 cAMP cnt -9.
CN1C(=O)C2C=CC1C1C(=O)N(c3ccccc3)C(=O)C21 (centres undefined) was read as TSHR agonist -3%, Peg3 imprint 1%, HEK293 cAMP cs 8% and HEK293 cAMP cnt 2[25.6 µM].
For Cc1cccc(-c2noc(-c3ccccc3C(=O)NCC3CCCO3)n2)c1 (centres undefined) the results were TSHR agonist inconclusive, Peg3 imprint -5% and HEK293 cAMP cs inconclusive.
`CC1(c2ccccn2)Nc2ccccc2-c2nc3ccccc3n21` (centres undefined) gave TSHR agonist 16µM*, Peg3 imprint -22%, HEK293 cAMP cs 11% and HEK293 cAMP cnt 15.
For O=C1N(c2ccccc2)C2CS(=O)(=O)CC2N1c1ccc(Cl)c(Cl)c1 (centres undefined) the results were TSHR agonist -5%, HEK293 cAMP cs -17% and HEK293 cAMP cnt -23[25.6 µM].
For O=c1n(Cc2ccccc2Cl)c2ccccc2c2nc(-c3ccccc3)nn12 the results were Peg3 imprint -11%[10.9 µM].
For COc1ccc(CCNc2oc(COc3ccc(Br)cc3)nc2C#N)cc1OC the results were TSHR agonist inconclusive, Peg3 imprint -19% and HEK293 cAMP cs inconclusive.
COC(=O)[C@@]1(Cc2ccccc2)[C@H]2c3cc(C(=O)N4CCCC4)n(CCO)c3C[C@H]2CN1C(=O)c1ccccc1 was read as TSHR agonist 11%, Peg3 imprint -17% and HEK293 cAMP cs 16%.
Screening CCN1C(=O)[C@H]2[C@H]3[C@H](O)[C@H](O)C/C(=N/O[C@@H]4O[C@H](COC(C)=O)[C@@H](OC(C)=O)[C@H](OC(C)=O)[C@H]4OC(C)=O)[C@@H]3CC[C@@H]2C1=O returned TSHR agonist 0%[11.4 µM] and HEK293 cAMP cs -2%[11.4 µM].
`CCN(CC)S(=O)(=O)c1ccc(Oc2cccc(C(C)=O)c2)nc1` gave TSHR agonist 3%, Peg3 imprint -14% and HEK293 cAMP cs 23%.
`CCN1CCN(CCCNC(=O)Cn2nc(C)n3c(cc4c(OC)cccc43)c2=O)CC1` gave Peg3 imprint 14%[10.9 µM].
Screening COc1ncc2nc(-c3ccccc3)c(=O)n(C[C@H]3CCCO3)c2n1 returned TSHR agonist 8% and HEK293 cAMP cs 15%.
O=C(CSc1n[nH]c(-c2ccccc2)n1)N1CCN(c2ccccc2F)CC1 was read as Peg3 imprint 8%[10.9 µM].
COc1cccc(-c2nc(CS(=O)(=O)CC(=O)NCc3ccccc3OC)c(C)o2)c1 was read as TSHR agonist inconclusive, Peg3 imprint -20% and HEK293 cAMP cs inconclusive.
COC(=O)c1cc2oc3ccccc3c2n1Cc1nc(-c2cccc(C)c2)oc1C was read as Peg3 imprint -7%[10.9 µM].
COC(=O)c1ccccc1NC(=O)CN1CCC(NC(=O)c2ccc(C)cc2)CC1 was read as TSHR agonist inconclusive, Peg3 imprint -8% and HEK293 cAMP cs inconclusive.
For CCOc1ccc2nc(N3CCCC(C(=O)Nc4ccc(Br)c(C)c4)C3)sc2c1 (centres undefined) the results were Peg3 imprint -7%[10.9 µM].
For CC(=O)N1CCOc2cc(S(=O)(=O)NCc3ccccc3Cl)c(C)cc21 the results were Peg3 imprint -13%[10.9 µM].
O=C(CSc1nnc(-c2ccccc2)n1Cc1ccco1)Nc1ccc2c(c1)OCCO2 was read as TSHR agonist 20µM*, Peg3 imprint -14%, HEK293 cAMP cs 28% and HEK293 cAMP cnt -7.
Screening COCCn1c(SCC(=O)c2ccc(CNC(C)=O)o2)nc2ccccc2c1=O returned TSHR agonist inconclusive, Peg3 imprint -5% and HEK293 cAMP cs inconclusive.
Cc1cc2oc(=O)cc(CN3CCN(Cc4ccccc4)CC3)c2cc1Cl was read as TSHR agonist 18%, Peg3 imprint -9% and HEK293 cAMP cs 29%.
`CN1CCN(c2ccccc2NC(=O)c2ccc(-c3ccccc3)cc2)CC1` gave TSHR agonist -20%, Peg3 imprint -24% and HEK293 cAMP cs -25%.
Screening COc1ccc(C(c2nnnn2Cc2ccc(F)cc2)N2CCN(c3ccccc3)CC2)cc1 (centres undefined) returned Peg3 imprint -17% and HEK293 cAMP cs 29%.
CCOC(=O)c1cnn(-c2nc(-c3ccccc3)nc3c2COC(C)(C)C3)c1N was read as TSHR agonist 25µM*, Peg3 imprint -7% and HEK293 cAMP cs 21%.
